Here are results for 2 molecules from the supplement of paper PMC8728848.

Many of the other results were omitted from the sample, so the strongest signals are more common in it than they were.

What all share (assay): glycan array binding signal (z-score within array); higher = stronger binding
Conditions in all cases: glycan notation: IUPAC condensed, linker removed

Experiment [1] deals with Fuc(a1-2)Gal. In a few lines: (§1)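 Arrays were curated from the Consortium for Functional Glycomics database, 3228 in total, and kept only where the protein sequence was available. Binding is expressed as a within-array Z-score. This score was averaged across arrays of the same protein sequence at different concentrations or buffers and across linkers, and negative values can be read as non-binding.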

Experiment [2] has as its target Fuc(a1-2)Gal(b1-3)GlcNAc. Put shortly: as §1
Experiment [3] deals with Fuc(a1-2)Gal(b1-4)[Fuc(a1-3)]GlcNAc. Put shortly: as §1
In experiment [4] the target is Fuc(a1-3)[Gal(b1-4)]GlcNAc. Put shortly: as §1
The target in experiment [5] is Fuc(a1-3)[Gal3S(b1-4)]Glc6S. Put shortly:
as §1

In experiment [6] the target is Fuc(a1-3)[Gal3S(b1-4)]GlcNAc6S. In a few lines: as §1
Experiment [7] addresses Fuc(b1-3)GlcNAc. In a few lines: as §1
Experiment [8] deals with Gal(b1-3)Gal. In a few lines:
as §1

The target in experiment [9] is Gal(b1-4)GlcNAc(b1-6)GalNAc. In a few lines:
as §1

Experiment [10] concerns the target Gal3S(b1-4)GlcNAc. In a few lines: as §1
The target of experiment [11] is Gal3S6S(b1-4)GlcNAc6S. In a few lines:
as §1

In experiment [12] the target is Gal4S(b1-4)GlcNAc. In a few lines:
as §1

In experiment [13] the target is Gal6S(b1-4)Glc6S. Put shortly:
as §1

In experiment [14] the target is GlcNAc(b1-3)Gal(b1-3)GalNAc. Put shortly: as §1
For experiment [15], the target named is Man(a1-3)[Man(a1-6)]Man. Put shortly: as §1
Experiment [16] deals with Neu5Ac9Ac(a2-6)Gal(b1-4)GlcNAc. Put shortly: as §1
The target of experiment [17] is Fuc(a1-2)Gal(b1-4)Glc6S. Put shortly: as §1
Experiment [18] concerns the target Fuc(a1-2)[Gal(a1-4)]Gal(b1-4)GlcNAc. In a few lines: as §1
Experiment [19] has as its target Gal(a1-3)GalNAc. Put shortly:
as §1

The target in experiment [20] is Gal(b1-3)GalNAc. Put shortly:
as §1

Experiment [21] has as its target Gal(b1-4)Glc. Put shortly:
as §1

Experiment [22] deals with Gal(b1-4)GlcNAc(a1-6)Gal(b1-4)GlcNAc. In a few lines: as §1
For experiment [23], the target named is Gal(b1-4)GlcNAc(b1-3)Gal(b1-4)Glc. In a few lines: as §1
Experiment [24] concerns the target Gal3S(b1-3)GalNAc. In a few lines: as §1
In experiment [25] the target is GlcNAc(b1-2)Man(a1-3)[GlcNAc(b1-2)Man(a1-6)]Man(b1-4)GlcNAc(b1-4)GlcNAc. Put shortly: as §1
The target in experiment [26] is GlcNAc(b1-3)[GlcNAc(b1-6)]GalNAc. Put shortly:
as §1

Experiment [27] has as its target GlcNAc(b1-4)GlcNAc(b1-4)GlcNAc(b1-4)GlcNAc(b1-4)GlcNAc(b1-4)GlcNAc. Put shortly:
as §1

Experiment [28] concerns the target Kdn(a2-3)Gal(b1-4)GlcNAc. In a few lines:
as §1

The target of experiment [29] is Man(a1-3)[Man(a1-6)]Man(a1-6)[Man(a1-3)]Man(b1-4)GlcNAc(b1-4)GlcNAc. In a few lines:
as §1

The target of experiment [30] is Man(a1-3)[Man(a1-6)]Man(b1-4)GlcNAc(b1-4)GlcNAc. In a few lines:
as §1

The target in experiment [31] is Neu5Ac(a2-3)Gal(b1-3)GalNAc6S. Put shortly:
as §1

In experiment [32] the target is Neu5Ac(a2-3)Gal(b1-3)[Fuc(a1-4)]GlcNAc. Put shortly: as §1
For experiment [33], the target named is Neu5Ac(a2-3)Gal(b1-3)[Fuc(a1-4)]GlcNAc(b1-3)Gal(b1-4)[Fuc(a1-3)]GlcNAc. Put shortly: as §1
The target of experiment [34] is Neu5Ac(a2-3)Gal(b1-3)[Neu5Ac(a2-6)]GalNAc. Put shortly:
as §1

Experiment [35] deals with Neu5Ac(a2-3)Gal(b1-4)GlcNAc(b1-3)Gal(b1-3)GlcNAc. In a few lines:
as §1

In experiment [36] the target is Neu5Ac(a2-3)Gal(b1-4)[Fuc(a1-3)]GlcNAc(b1-6)[Gal(b1-3)]GalNAc. In a few lines:
as §1

For experiment [37], the target named is Neu5Ac(a2-3)Gal(b1-4)[Fuc(a1-3)]GlcNAc6S. Put shortly: as §1
The target in experiment [38] is Neu5Ac(a2-3)[Neu5Ac(a2-6)]GalNAc. In a few lines: as §1
Experiment [39] has as its target Neu5Ac(a2-6)GalNAc(b1-4)GlcNAc. In a few lines:
as §1

The target in experiment [40] is Neu5Gc(a2-3)Gal(b1-3)[Fuc(a1-4)]GlcNAc. In a few lines: as §1

B1: Fap1 (Streptococcus parasanguis) (protein)
chain: KATSKGTEEKQDSVRENLDKMISEAEVLNDMAARKLITLDAEQQLELMKSLVATQSQLEATKNLIGDPNATVADLQIAYTTLGNNTQALGNELIKLNPNGQIYAVLNNTEASRAATLRSTTTGTKTTFTISDFSNGGTQYYWAGGNANNLKNPISSISAVYDSATGKISWTVEYDPTTILKSPALKTLKTYTGIYIDTSSDSKLSTPTNVLIDGAATNPVTNFYGNGSKGIEYVSKGTTKGVTKHTITFDTAFSGRANDLADLEIKMLAATTLSDPHFYEDGSKGNYGRYNGQTAPYVIANDSGTAIGGYQVSGVNADSIPSDTT
Regarding B1, the “glycan array binding signal (z-score)” value worked out at 1.54 in [1]; 0.203 in [2]; 0.342 in experiment [3]; 0.377 in [4]; 0.012 in experiment [5]; 2.23 in [6]. The “glycan array binding signal (z-score)” value in experiment [7] was 0.144; in experiment [8] it was -0.318; in [9], 0.546; in [10], -0.22; in experiment [11], 1.8; in experiment [12] it was 1.82. Moreover, the “glycan array binding signal (z-score)” value in [13] is -0.521; in [14], 2.08; in experiment [15], 0.624; in experiment [16], 0.638.

B2: P-Selectin (Homo sapiens), P16109 (protein)
chain: MANCQIAILYQRFQRVVFGISQLLCFSALISELTNQKEVAAWTYHYSTKAYSWNISRKYCQNRYTDLVAIQNKNEIDYLNKVLPYYSSYYWIGIRKNNKTWTWVGTKKALTNEAENWADNEPNNKRNNEDCVEIYIKSPSAPGKWNDEHCLKKKHALCYTASCQDMSCSKQGECLETIGNYTCSCYPGFYGPECEYVRECGELELPQHVLMNCSHPLGNFSFNSQCSFHCTDGYQVNGPSKLECLASGIWTNKPPQCLAAQCPPLKIPERGNMTCLHSAKAFQHQSSCSFSCEEGFALVGPEVVQCTASGVWTAPAPVCKAVQCQHLEAPSEGTMDCVHPLTAFAYGSSCKFECQPGYRVRGLDMLRCIDSGHWSAPLPTCEAISCEPLESPVHGSMDCSPSLRAFQYDTNCSFRCAEGFMLRGADIVRCDNLGQWTAPAPVCQALQCQDLPVPNEARVNCSHPFGAFRYQSVCSFTCNEGLLLVGASVLQCLATGNWNSVPPECQAIPCTPLLSPQNGTMTCVQPLGSSSYKSTCQFICDEGYSLSGPERLDCTRSGRWTDSPPMCEAIKCPELFAPEQGSLDCSDTRGEFNVGSTCHFSCDNGFKLEGPNNVECTTSGRWSATPPTCKGIASLPTPGLQCPALTTPGQGTMYCRHHPGTFGFNTTCYFGCNAGFTLIGDSTLSCRPSGQWTAVTPACRAVKCSELHVNKPIAMNCSNLWGNFSYGSICSFHCLEGQLLNGSAQTACQENGHWSTTVPTCQAGPLTIQEASTSITAYKSEGESAEFSFPLNLGEESLQGELRWKAEKAPSSQSWITFSLKNQKVSVQKSTSNPKFQLSETLPLTLQIPQVSLQFAGSGNLTLTLDRGILYQEVNLVVMKVTQPDSNTLTCEVMGPTSPKMRLILKQENQEARVSRQEKVIQVQAPEAGVWQCLLSEGEEVKMDSKIQVLSKGLNSGGGSGGGTGGGDLAPQMLRELQETNAALQDVRELLRQQVKEITFLKNTVMECDACGLDRNLPPLAPLGPHPETLVKVKDAEDQLGARVGYIELDLNSGKILESFRPEERFPMMSTFKVLLCGAVLSRIDAGQEQLGRRIHYSQNDLVEYSPVTEKHLTDGMTVRELCSAAITMSDNTAANLLLTTIGGPKELTAFLHNMGDHVTRLDRWEPELNEAIPNDERDTTMPVAMATTLRKLLTGELLTLASRQQLIDWMEADKVAGPLLRSALPAGWFIADKSGAGERGSRGIIAALGPDGKPSRIVVIYTTGSQATMDERNRQIAEIGASLIKHWGPDYKDHDGDYKDHDIDYKDDDDKGPHHHHHH
On to B2, for which the “glycan array binding signal (z-score)” value in [1] was -0.092; in [17], -0.268; in experiment [18], -0.151; in [19], -0.071; in [20], -0.218; in experiment [21], -0.174. The “glycan array binding signal (z-score)” value is -0.301 in experiment [22]; -0.219 in experiment [23]; -0.113 in experiment [24]; 4.08 in [11]; -0.237 in experiment [25]; -0.329 in experiment [26]. Moreover, the “glycan array binding signal (z-score)” value is -0.163 in experiment [27]; -0.191 in [28]; -0.052 in experiment [29]; 0.332 in experiment [30]; 0.282 in [31]; 6.36 in experiment [32]. In addition, the “glycan array binding signal (z-score)” value in [33] is 3.52; in experiment [34], 0.025; in experiment [35], -0.141; in experiment [36] it was 0.071; in [37] it was 9.93; in experiment [38], -0.109. For the same molecule, the results for the “glycan array binding signal (z-score)” value in experiment [39] and in experiment [40] were -0.322 and 4.38, respectively.
